esBAF inh = blocks esBAF chromatin remodeling in mouse ES cells | Bmi1-luciferase knock-in reporter, 24 h; 100% = twice the neutral-well signal | reporter increase, % at 12.5 µM | hit rate 2% among 350,000; in the data active = activation above about 40%; inconclusive = no clear call, values can overlap the other calls;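 also: 0% = median of the plate's neutral control wells and 100% = double that signal; a rise in the Bmi1 reporter signal indicates esBAF inhibition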
Wnt act = activators of Wnt/beta-catenin signaling. Wnt/beta-catenin reporter cell assay, activator, plate reader. activation, % at 9.35 µM. hit rate 1.2% among 300,000. AID 743398; in the data active = activation above about 30%, passing the limit was not always enough; inconclusive = no clear call, values can overlap the other calls;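 also: 0% = neutral control wells and 100% = positive control wells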
Statin myotox sup = protects C2C12 myotubes from simvastatin toxicity. ATP luminescence, 48 h; scaled: DMSO 0, geranylgeraniol control 100. rescue of ATP level, % at 7.49 µM. hit rate 0.78% among 330,000;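 active = mean ATP rescue above about 67%, or every replicate alone reaching that limit, limit read from the data, passing the limit was not always enough; inconclusive = no clear call, values can overlap the other calls; inactive = mean under the limit and some replicate under it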;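 also: myotubes were challenged with 10 µM simvastatin during compound exposure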
MITF act = activators of MITF-driven TRPM1 promoter activity in SK-MEL-5 cells. AID 588334. activation, % at 12.5 µM. SK-MEL-5 TRPM1-promoter luciferase, 24 h; % of positive control, neutral wells = 0. hit rate 0.75% among 300,000;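 active = mean activation of at least 80% with every replicate also reaching 80%; inconclusive = mean reaches 80% but some replicate falls short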;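 also: 0% = neutral control wells and 100% = parthenolide positive control wells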
FXN GAA850 act = increases GAA850 frataxin promoter reporter activity. HEK293 lucGAA850 FXN promoter luciferase reporter, 24 h; percent of 10 µM SAHA response. activation, % at 6 µM. hit rate 0.56% among 360,000;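 active = activation above the average of all compounds screened plus 3 SD, cutoff fixed separately per campaign, cut at about 7.5% in these data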;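 also: 0% = DMSO wells and 100% = 10 µM SAHA wells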
The depositor's hits bear a star; u = inconclusive; x = not tested or not shown; ! = not confirmed by another sample. A selection: hits, their analogues and other compounds. The true share with any hit is near 3.3%.

SMILES | esBAF inh | Wnt act | Statin myotox sup | MITF act | FXN GAA850 act
COc1ccc(-c2noc(-c3ccc4c(c3)OCO4)n2)cc1 | x | 20.8 | x | 87.3* | 5.8
COCC(=O)Nc1ccc2c(c1)C(=O)N(C)C[C@@H](OC)[C@H](C)CN(C(C)=O)[C@H](C)CO2 | -0.6 | x | 9.5 | x | x
O=C(Nc1nccs1)c1ccc(-c2ccccc2Cl)o1 | x | u | x | 47.1 | 4.9
COc1cccc(Nc2ncnc3ccccc23)c1 | 58.1* | x | 1.4 | u | 3.4
O=C(C1CC1)N1CC[C@H]2[C@H](CO)Nc3ccc(-c4cccc(F)c4)cc3[C@H]21 | -0.7 | x | -2.9 | x | x
CCC(C)(C)c1nnc(NC(=O)c2ccc([N+](=O)[O-])cc2)s1 | 47.6* | 4.2 | -29.4 | 66.9 | -0.7
Cc1ccc(S(=O)(=O)N[C@H]2CC[C@H](CCNC(=O)C3CC3)O[C@H]2CO)cc1 | 1.9 | x | 3.0 | x | x
O=[N+]([O-])c1ccc(/C=N/N2CCCCC2)cc1 | 76.5* | 17.8 | -8.3 | 106.0* | 5.0
CN(CCC#N)C(=O)CSc1ncnc2sc(-c3ccccc3)cc12 | x | 6.4 | x | 54.7 | 4.0
CCCN1[C@@H]2c3ccc(-c4ccccc4F)c(=O)n3C[C@@H]2[C@@H](CO)[C@@H]1C(=O)N1CCCCC1 | -0.5 | x | 0.6 | x | x
CSCCC(=O)N1CCC(n2nccc2NC(=O)c2ccc3c(c2)OCO3)CC1 | 60.8* | 16.2 | -26.5 | 44.2 | 2.0
C/C(=C\c1ccccc1)C(=O)Nc1nccs1 | u | 52.3* | -9.4 | 78.0 | 3.2
C[C@]12CC[C@H]3C(=CCc4cc(O)ccc43)[C@@H]1CCC2=O | 30.9*! | 0.2 | -0.8 | 36.6 | 2.4
Cc1ccc(-c2csc(NC(=O)c3cccc(C)c3)c2C(=O)O)cc1 | x | 40.2* | x | x | -2.1
COC(=O)c1ccccc1NC(=O)Nc1cc(C(C)(C)C)on1 | 0.4 | u | -2.0 | 38.8 | 3.9
C=CCn1c(SCC(=O)Nc2ccc3c(c2)OCO3)nnc1-c1ccccc1 | -8.1 | 0.4 | -1.1 | 0.4 | 2.1
Cc1ccc(-c2cc(C(=O)NCc3ccco3)no2)cc1 | 27.5 | 23.1 | 20.9 | 97.7* | 1.5
Nc1nc2c(-c3ccc(Br)cc3)nnn2c2ccccc12 | 15.8 | 43.2* | -27.0 | 40.3 | 5.6
COc1ccc(-c2c(-c3ccsc3)oc(=O)c3cc(OC)c(OC)cc23)cc1 | 2.3 | 5.5 | 0.4 | 22.9 | 3.1
CCCC#Cc1cnc2c(c1)C(=O)N([C@H](C)CO)C[C@@H](C)[C@@H](CN(C)C(=O)Nc1ccc(OC)cc1)O2 | 2.3 | x | 33.0 | x | x
C[C@@H]1CN([C@@H](C)CO)C(=O)c2cc(Br)cnc2O[C@H]1CN(C)S(=O)(=O)c1ccc(F)cc1 | 0.0 | x | 7.2 | x | x
O=Cc1cn(-c2ccccc2)nc1-c1ccc2c(c1)OCCO2 | 49.6* | x | -32.0 | 72.1 | 1.7
C[C@@H]1CCCCO[C@@H](CN(C)Cc2ccc(Cl)c(Cl)c2)[C@@H](C)CN([C@H](C)CO)C(=O)c2cc(NC(=O)Nc3ccccc3)ccc2O1 | -15.2 | -5.5 | 34.8 | x | x
Cc1ccc(SCC(=O)Nc2ccc(-c3nc4ccccc4[nH]3)cc2)cc1 | 61.1* | -2.4 | -9.2 | -6.2 | 1.1
COCCNC(=O)C[C@H]1CC[C@@H]2[C@@H](COc3ccc(NC(=O)Nc4ccccc4)cc3C(=O)N2C)O1 | 3.9 | x | -7.0 | x | x
SMILES | esBAF inh | Wnt act | Statin myotox sup | MITF act | FXN GAA850 act
C[C@H]1CCCCO[C@@H](CN(C)Cc2ccncc2)[C@@H](C)CN([C@@H](C)CO)C(=O)c2cc(NC(=O)Nc3ccc(C(F)(F)F)cc3)ccc2O1 | 5.5 | x | x | x | x
O=C(C[C@H]1CC[C@H]2[C@@H](COC[C@H](O)CN2Cc2ccc(Oc3ccccc3)cc2)O1)N1CCc2ccccc2C1 | 16.1 | x | 27.4 | x | x
CC1=CCC(C(=O)O)C(C(=O)Nc2ccc(-c3nc4ccc(C)cc4s3)cc2)C1 (configuration not stated) | -19.7 | 58.3* | -1.2 | 13.5 | 0.3
O=c1[nH]c(Nc2ccccc2Cl)cc2ccccc12 | 33.4 | 13.1 | 136.3* | 10.4 | 0.9
COc1cc(Cl)c(C)cc1NC(=O)COc1ccc(C)nc1[N+](=O)[O-] | 80.7* | 18.1 | -17.0 | 99.2* | 1.1
C[C@@H]1CN([C@H](C)CO)S(=O)(=O)c2ccc(C3=CCCCC3)cc2O[C@@H]1CN(C)Cc1ccccc1F | -4.4 | x | -37.1 | x | x
CO[C@H]1CN(C)C(=O)c2cc(NC(=O)C3CCC3)ccc2OC[C@@H](C)N(Cc2ccc(F)cc2)C[C@H]1C | 3.4 | x | 12.5 | x | x
Cn1cccc1C(=O)OCC(=O)c1cc2ccccc2o1 | 14.0 | 33.9* | 0.5 | 34.0 | 0.9
Cc1csc(N/N=C/c2c(F)cccc2Cl)n1 | 44.9* | 8.3 | -19.4 | 18.8 | 1.4
Cc1nn(-c2ccccc2)c(/N=C/c2ccc(O)cc2)c1-c1ccccc1 | u | x | 6.1 | 83.4* | -0.6
c1ccc(CCc2nc3ccccc3[nH]2)cc1 | 20.4 | 41.9* | -7.9 | 69.0 | 2.8
N#Cc1nc(-c2ccc(Cl)cc2)oc1NCc1ccco1 | 52.4* | 38.4* | -4.6 | 70.1 | 3.9
O=C(CCCOC(=O)c1ccc(O)cc1)c1ccccc1 | 43.0* | -3.4 | -3.3 | 24.4 | 3.3
O=C(Nc1ccc(O)cc1)c1c(O)c2c([nH]c1=O)CCCC2 | x | 21.3 | x | 86.4* | 6.4
O=C1COc2ccc(OCc3ccc(F)cc3)cc21 | 22.0 | x | 6.2 | 90.5* | 1.6
COc1ccc(NC(=S)Nc2ncccc2C)c(OC)c1 | 47.7* | 14.1 | -3.6 | 68.2 | 4.5
COc1ccc(NC(=O)N[C@H]2C=C[C@H](CC(=O)NC3CCC3)O[C@H]2CO)cc1 | -11.8 | x | 0.1 | x | x
Cc1ccc(CNC(=O)NCc2ccccc2)cc1 | x | 6.8 | x | 12.9 | 1.7
CO[C@@H]1CN(C)C(=O)c2cc(NC(=O)C3CC3)ccc2OC[C@@H](C)N(C(=O)C2CCCCC2)C[C@H]1C | 4.4 | x | 8.2 | x | x
Cc1cc(C)c2c(N)c(C(=O)Nc3ccccc3Cl)sc2n1 | x | -0.3 | x | x | 5.8
Cn1cnc(S(=O)(=O)N2C[C@@H](O)COC[C@H]3O[C@@H](CC(=O)NCc4cc(F)cc(F)c4)CC[C@@H]32)c1 | 1.3 | x | 7.6 | x | x
COc1cc2ccccc2cc1C(=O)Nc1nccs1 | 76.5* | u | -4.7 | x | 4.8
COc1ccc(S(=O)(=O)N(C)C[C@H]2Oc3c(NC(=O)C4CC4)cccc3C(=O)N([C@@H](C)CO)C[C@H]2C)cc1 | 2.4 | x | 8.9 | x | x
COC(=O)c1ccc(NC(=S)Nc2ccccn2)cc1 | 57.5* | x | -3.3 | 112.5* | 6.9

Screens deposited in PubChem BioAssay by several laboratories.
